Screening results as filed in PubChem BioAssay.
In the library only some 10% were active in any assay of this set; here they are far more common.
PNC assembly inh: inhibitors of perinucleolar compartment assembly | PC3M PTB-GFP, PNC prevalence imaging, 16 h; active compounds read low | activity change (PNC), negative = inhibition, % at 10 µM | 140,000 tested, 3.1% active | AID 2417;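 active means readout at or below -70, meaning at least 70% loss of cells showing the perinucleolar compartment, a nuclear body marking cancer cells; inconclusive means readout between -30 and a set limit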;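 further: plate controls were DMSO wells for no effect and camptothecin positive control wells for full effect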
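Read-out is percentage of cells bearing a perinucleolar compartment, from automated 20x imaging of fixed, Hoechst-stained PC3M PTB-GFP cells. Cells were seeded 4 h, then exposed 16 h to compound (23 nl of library stock) in duplicate plates.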
LMNA splice mod: changes lamin A minigene splicing in HeLa cells | Potency, µM (series often up to 46.1 µM), without a hit: at the highest dose ratio change, negative = inhibition, hits mostly inhibitors | 200,000 tested, 0.01% active | HeLa LMNA splicing GFP/RFP minigene ratio, 48 h; active means well fitted inhibition curve with a large enough effect in the signal ratio, with a control signal flat, not every such curve was filed as active; inconclusive means small, poorly fitted or top-dose-only effect, or effect the other way, or a change in a side signal; the % refers to the signal ratio; further: potency means the concentration at half of the fitted maximal effect
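S3 HeLa stable clones carrying a lamin A-EGFP splicing minigene plus DsRed2 were seeded at 600 cells/well in Opti-MEM with 2% FBS, pin-dosed and incubated 48 h at 37°C. Acumen cytometry (488 nm) gave the GFP/RFP total-intensity ratio.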
ALDH1A1 inh: blocks purified human ALDH1A1 activity | P00352 | Purified ALDH1A1, NADH fluorescence, propionaldehyde substrate | Potency, µM (highest dose often 75.3 µM), without a hit: at the top dose activity, negative = inhibition, hits mostly inhibitors | 220,000 tested, 7.3% active;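 further: potency means the concentration at half of the fitted maximal effect; plate controls were no enzyme wells and a reference inhibitor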
Target sequence (P00352 whole entry, looked up): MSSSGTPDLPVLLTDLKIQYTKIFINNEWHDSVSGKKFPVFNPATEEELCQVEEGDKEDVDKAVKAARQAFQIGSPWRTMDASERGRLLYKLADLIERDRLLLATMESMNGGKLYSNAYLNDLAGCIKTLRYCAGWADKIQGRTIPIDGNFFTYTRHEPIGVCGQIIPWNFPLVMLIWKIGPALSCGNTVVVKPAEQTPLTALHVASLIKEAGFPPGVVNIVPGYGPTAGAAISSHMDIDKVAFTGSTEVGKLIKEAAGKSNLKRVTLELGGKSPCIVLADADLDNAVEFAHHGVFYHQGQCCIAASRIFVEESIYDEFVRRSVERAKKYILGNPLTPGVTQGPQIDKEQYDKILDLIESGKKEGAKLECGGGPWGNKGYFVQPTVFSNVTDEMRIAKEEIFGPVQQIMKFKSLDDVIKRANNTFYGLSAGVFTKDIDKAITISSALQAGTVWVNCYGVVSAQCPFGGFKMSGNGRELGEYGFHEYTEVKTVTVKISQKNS
ALOX12 inhib: 12-hLO (ALOX12) enzyme inhibition; Potency, µM (top dose mostly 57.1 µM), without a hit: at the highest dose activity change, negative = inhibition, usual class: inhibitors; AID 1452; purified 12-hLO, xylenol orange hydroperoxide absorbance; 150,000 tested, 0.12% active; P18054; active means well fitted inhibition curve with a large enough effect; inconclusive means small, poorly fitted or top-dose-only effect; further: potency means the concentration at half of the fitted maximal effect; nearly all actives have a fitted effect of over 55% in size
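Hydroperoxide formation by human 12-lipoxygenase from 40 uM arachidonic acid was followed colorimetrically via ferric-xylenol orange complex, using the 573/405 nm absorbance ratio. Enzyme concentration was 150 nM, with 30 min reaction at room temperature.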
HPGD inh: HPGD (human) dehydrogenase inhibition. 150,000 tested, 4.3% active. AID 894. purified HPGD, NADH fluorescence kinetic, PGE2 substrate. P15428. Potency, µM, without a hit: at the top dose activity change, negative = inhibition, usual class: inhibitors; further: potency means the concentration at half of the fitted maximal effect
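20 nM HPGD preincubated 15 min at room temperature with compound in 50 mM Tris-HCl pH 8, 0.01% Tween 20. Started with 1 mM NAD+ and 30 uM prostaglandin E2; NADH fluorescence (360/450 nm) read 5 times over 30-s intervals, last minus first.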
Active calls of the source: *; ! = not confirmed by another sample; [ ] = remark or other dose. Unless noted, the call rests on the fitted dose curve; in most records, active means well fitted inhibition curve with a large enough effect (not every such curve was filed as active); inconclusive means small, poorly fitted or top-dose-only effect, or another doubt; inactive means no such curve, though single readings can be large or run the other way. Unless noted, on the % scale 0 is the no-effect control and ±100 the full control effect.

`CC(=O)O[C@H]1CSC[C@H]1NC(=O)c1ccccc1` gave PNC assembly inh inconclusive, LMNA splice mod inconclusive, ALDH1A1 inh -10.0%, ALOX12 inhib -0.1% and HPGD inh -15.5%.
`CSc1ccc(C(=S)N2CCN(Cc3ccccc3)CC2)cc1` gave PNC assembly inh -7.9, LMNA splice mod -11.6%, ALDH1A1 inh 2.24µM*, ALOX12 inhib -6.1% and HPGD inh inconclusive.
For Cc1cc(=O)c2ccc3ccccc3c2[nH]1 the results were PNC assembly inh -23.8, LMNA splice mod 28.7%, ALDH1A1 inh inconclusive, ALOX12 inhib -0.8% and HPGD inh inconclusive.
`Cc1noc2c1C(c1ccc(N(C)C)cc1)C1=C(CC(C)(C)CC1=O)N2` (configuration not stated) gave PNC assembly inh 64.0, LMNA splice mod 0.1%, ALDH1A1 inh 22.4µM*, ALOX12 inhib -0.5% and HPGD inh -16.7%.
CN(C)Cc1ccccc1-c1cc(Nc2ccccc2)ncn1 was read as LMNA splice mod inconclusive, ALDH1A1 inh 2.3%, ALOX12 inhib -0.6% and HPGD inh -3.3%.
`O=S(=O)(CCN1C=CC(C(F)(F)F)=NCC1)c1ccc(Cl)cc1Cl` gave ALDH1A1 inh 12.6µM*.
Cc1sc2nc(CSc3nnnn3-c3ccc(Cl)cc3)[nH]c(=O)c2c1C was read as PNC assembly inh -16.4, LMNA splice mod inconclusive, ALDH1A1 inh inconclusive, ALOX12 inhib -7.8% and HPGD inh -14.7%.
For Cc1ccc(C(c2nnnn2C2CCCCC2)N(C)C2CCCCC2)cc1 (configuration not stated) the results were PNC assembly inh -7.3, LMNA splice mod 2.0%, ALDH1A1 inh -3.5%, ALOX12 inhib 6.8% and HPGD inh -2.5%.
CC(C)N(CCNC(=O)c1ccc(Cc2nc3ccccc3[nH]2)cc1)C(C)C was read as ALDH1A1 inh inconclusive, ALOX12 inhib -1.7% and HPGD inh -8.7%.
`Cc1ccc(Nc2nnns2)cc1C` gave PNC assembly inh -81.7*, LMNA splice mod -12.8%, ALDH1A1 inh 3.98µM*, ALOX12 inhib -7.9% and HPGD inh 22.4µM*.
For O=C1c2ccccc2C(=O)N1OCc1ccccc1[N+](=O)[O-] the results were ALDH1A1 inh 25.1µM*.
For COC(=O)CN1C(=O)C2(OCCCO2)c2cc(Br)ccc21 the results were PNC assembly inh -3.8, LMNA splice mod 6.7%, ALDH1A1 inh -1.8%, ALOX12 inhib -4.9% and HPGD inh -6.8%.
For CCc1ccc(C2NC(=S)NC3=C2C(=O)CC(C)(C)C3)cc1 (configuration not stated) the results were PNC assembly inh inconclusive, LMNA splice mod -13.3%, ALDH1A1 inh 2.51µM*, ALOX12 inhib -8.6% and HPGD inh -9.9%.
For Cc1cccc(C)c1NC(=O)CSc1nc(-c2ccco2)cc(C(F)(F)F)n1 the results were PNC assembly inh inconclusive, LMNA splice mod -7.3%, ALDH1A1 inh 1.8%, ALOX12 inhib 5.5% and HPGD inh -11.9%.
Screening CN1C(=O)C(O)(CC(=O)c2ccc(F)cc2)c2cc(Br)ccc21 (configuration not stated) returned PNC assembly inh 3.1, LMNA splice mod -1.1%, ALDH1A1 inh 15.8%, ALOX12 inhib -2.4% and HPGD inh inconclusive.
`O=C(COC(=O)c1ccccc1Br)NCCC1=CCCCC1` gave LMNA splice mod -5.1%[46 µM] and ALDH1A1 inh -7.3%.
Cc1ccc(S(=O)(=O)N(C(=O)c2ccco2)c2cc3sc(=O)oc3c3ccccc23)cc1 was read as PNC assembly inh 2.0, LMNA splice mod -4.6%, ALDH1A1 inh 31.6µM*, ALOX12 inhib inconclusive and HPGD inh inconclusive.
Screening CC1(C)CC1C(=O)Nc1ccc([N+](=O)[O-])cc1Br (configuration not stated) returned PNC assembly inh -24.1, LMNA splice mod -4.3%, ALDH1A1 inh -6.0% and ALOX12 inhib -1.4%.
COC(=O)C1=C(C)N(Cc2ccccc2)C(=O)N[C@H]1c1ccccc1 was read as PNC assembly inh 40.5, LMNA splice mod inconclusive, ALDH1A1 inh 7.94µM*!, ALOX12 inhib -6.8% and HPGD inh -1.8%.
Screening O=C1c2ccccc2N2C(=O)c3ccccc3[C@H]2N1c1ccccc1 returned PNC assembly inh -7.2, LMNA splice mod -2.8%, ALDH1A1 inh -11.0%, ALOX12 inhib -4.3% and HPGD inh -0.9%.
Screening Cc1cc(C)c(NC(=O)c2cc3c(=O)n4ccccc4nc3n2C)c(C)c1 returned LMNA splice mod 1.3%[46 µM].
For O=C1NN(c2ccccc2)C(=O)/C1=C\c1cccn1-c1ccc(Cl)c([N+](=O)[O-])c1 the results were PNC assembly inh -0.9, LMNA splice mod 9.6%, ALDH1A1 inh -13.6%, ALOX12 inhib -1.8% and HPGD inh -4.8%.
For COc1ccc(-n2nc(C(=O)Nc3cc(OC)c(OC)c(OC)c3)c(=O)n(C)c2=O)cc1 the results were LMNA splice mod -6.4%[46 µM].
`COC(=O)c1ccc(S(=O)(=O)NCCSc2nnc3c4ccccc4n(C)c3n2)cc1` gave PNC assembly inh 15.7, LMNA splice mod inconclusive, ALDH1A1 inh 15.8µM*, ALOX12 inhib -4.9% and HPGD inh inconclusive.
`CC(=O)c1cc2c(cc1NC(=O)CCn1cccc1)OCO2` gave PNC assembly inh 1.1, LMNA splice mod -0.7%, ALDH1A1 inh 31.6µM*, ALOX12 inhib -2.7% and HPGD inh -18.8%.
COCCNC(=O)C(c1ccc(C)o1)N(C(=O)C(=O)NC1CCCCC1)c1ccc(F)cc1 (configuration not stated) was read as ALDH1A1 inh -14.1%.
O=c1[nH]c2c(s1)C(c1ccccc1)C1C3CCC(C3)C1S2 (configuration not stated) was read as PNC assembly inh inconclusive, LMNA splice mod inconclusive, ALDH1A1 inh 20µM*, ALOX12 inhib -14.8% and HPGD inh inconclusive.
For COc1cc(OC)c(-c2c3cc(O)c(=O)cc-3oc3cc(O)c(O)cc23)cc1OC the results were PNC assembly inh -27.0, LMNA splice mod inconclusive, ALDH1A1 inh 10µM*, ALOX12 inhib -21.1% and HPGD inh 15.8µM*.
COc1ccc(NCc2cc3cc(OC)ccc3[nH]c2=O)cc1 was read as PNC assembly inh -22.2, LMNA splice mod 6.0%, ALDH1A1 inh 8.91µM*, ALOX12 inhib -24.5% and HPGD inh -17.3%.
Cc1sc2nc(SCC(=O)N3CCOCC3)[nH]c(=O)c2c1C was read as PNC assembly inh 16.1, LMNA splice mod -8.0%, ALDH1A1 inh 5.5%, ALOX12 inhib -7.0% and HPGD inh 15.8µM*.
For C[C@@H](C(=O)Nc1ccc2ccccc2c1)[C@H]1C[C@]1(C)[C@H](NC(=O)c1cnccn1)c1ccccc1 the results were PNC assembly inh -91.2*, LMNA splice mod inconclusive, ALDH1A1 inh 11.2µM*, ALOX12 inhib 1.4% and HPGD inh -9.1%.
For CCS(=O)(=O)Nc1cccc(C2=NN(S(=O)(=O)c3ccccc3)C(c3cccs3)C2)c1 (configuration not stated) the results were PNC assembly inh 23.4, LMNA splice mod 0.9%[0.0737 µM], ALDH1A1 inh inconclusive, ALOX12 inhib -6.1% and HPGD inh -12.3%.
O=c1c(-c2cc(F)cc(F)c2)nc2cnc(N3CCNCC3)nc2n1Cc1cccs1 was read as ALDH1A1 inh inconclusive, ALOX12 inhib 2.0% and HPGD inh -16.4%.
For Cc1ccc(S(=O)(=O)c2[nH]c(-c3ccccc3)nc2SCC(N)=O)cc1 the results were LMNA splice mod 27.7%[46 µM].
`CC(C)c1nnc(SCC(=O)NCc2ccc3c(c2)OCO3)n1C` gave PNC assembly inh -100.0*, LMNA splice mod -1.5%, ALDH1A1 inh -0.2%, ALOX12 inhib -2.9% and HPGD inh -14.5%.
N#CC1=C(N)N(c2ccc(Oc3ccccc3)cc2)C(=O)C1 was read as PNC assembly inh 18.2, LMNA splice mod -10.9%, ALDH1A1 inh 25.1µM*, ALOX12 inhib -7.3% and HPGD inh -2.3%.
